The record followed here is PubChem BioAssay (NCATS).

Test [1] can be described thus: Cytotoxicity counterscreen for inhibitors of SARS-CoV-2 cell entry (AID 1645845). Further: nearly all actives have a fitted effect of over 50% in size. On activity change, negative = cytotoxicity: on the % scale 0 is the no-effect control and ±100 the full control effect. Summed up: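 ATP-content luminescence (ATPLite 1step, 15 min RT) read after 48 h compound exposure of Expi293F cells stably expressing human ACE2; normalized to cells-only wells and media-only wells.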
Test [2] in a line: Primary qHTS to identify inhibitors of SARS-CoV-2 cell entry (AID 1645846). Further: nearly all actives have a fitted effect of over 45% in size. The conditions noted are these: activity change, negative = inhibition: at 57.1 µM (top of the series) unless noted. The method, boiled down: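 Inhibition of spike-mediated entry was scored in human ACE2-transfected Expi293F cells. Particles were MLV-pseudotyped with Wuhan-Hu-1 S carrying a 19-aa C-terminal deletion; signal was luciferase after two days, scaled between spike PP and fusion-protein-free PP.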

“And” between values parts separate entries of the source, which are not always exact repeats. Identical values can stand only once. Results filed as inconclusive are left out. The source made the active and inactive calls. The call rests on the fitted dose curve.
Potency means the concentration at half of the fitted maximal effect.

In the case of `CCCCC(=O)O[C@]1(C(=O)CO)CC[C@H]2[C@@H]3CCC4=CC(=O)CC[C@]4(C)[C@H]3[C@@H](O)C[C@@]21C`, the Potency result in test [1] and in test [2] was “inactive” in each case.
With `Nc1ccc(N=Nc2ccccc2)c(N)n1`, the Potency entry in test [1] and in test [2] was “inactive” each time.
On to `C=C1C[C@H]2[C@@H]3C=C(C)C4=CC(=O)CC[C@]4(C)[C@H]3CC[C@]2(C)[C@@]1(OC(C)=O)C(C)=O`, for which, in test [1], the Potency result is “inactive”. Besides, the activity change, negative = inhibition in test [2] amounted to 2.39%.
For `CCOCCOC(=O)/C=C/c1ccc(OC)cc1`, the Potency entry in test [1] and in test [2] was “inactive” throughout.
Consider `Cc1nc(C2CCCCC2)c(-c2ccc(S(N)(=O)=O)c(F)c2)o1`, for which the Potency result in test [1] and in test [2] was “inactive” in each case.
`O=C(OCC(O)CO)c1ccccc1Nc1ccnc2cc(Cl)ccc12` (centres undefined): the Potency entry in test [1] was “inactive”. Also, the activity change, negative = inhibition in test [2] is -18.4%.
On to `C[C@@H]1C[C@H]2[C@@H]3CCC4=CC(=O)C=C[C@]4(C)[C@@]3(Cl)[C@@H](O)C[C@]2(C)[C@@]1(OC(=O)c1ccco1)C(=O)CCl`, for which the Potency result in test [1] was “inactive”. Besides, the activity change, negative = inhibition in test [2] is -22.6%.
The like results for `N=C(N)c1ccc(OCCCOc2ccc(C(=N)N)cc2)cc1` were, in that order, “inactive” and -8.76%.
As for `C[N+]12CCC(CC1)C(OC(=O)C(O)(c1ccccc1)c1ccccc1)C2` (centres undefined), the Potency result in test [1] and in test [2] was “inactive” in each case.
Consider `C[C@]12CC[C@@H]3c4ccc(O)cc4CC[C@H]3[C@@H]1C[C@@H](O)[C@@H]2O`, for which the Potency entry in test [1] is “inactive”. Moreover, in test [2], the activity change, negative = inhibition is -20% and -12.5%.
For `CC(C)NCC(O)COc1ccc(COCCOC(C)C)cc1` (centres undefined), the Potency result in test [1] and in test [2] was “inactive” in each case.
Take `CCCCCCCCCCCCCCCC[N+](C)(C)Cc1ccccc1`: the Potency is 22.4 µM (active) in test [1] and 17.8 µM (active) in test [2].
`N[C@@H](CSSC[C@H](N)C(=O)O)C(=O)O`: the activity change, negative = cytotoxicity in test [1] was 0.929% [at 0.702 µM] (inactive). Also, the activity change, negative = inhibition in test [2] is -10.6% [at 0.702 µM].
For `Cc1ccc(/C=N/n2c(-c3ccccc3)csc2=S)cc1`, the Potency result in test [1] was “inactive”. Besides, in test [2], the activity change, negative = inhibition is -8.63%.
Take `CC(C)NCCCC1(C(N)=O)c2ccccc2-c2ccccc21`: the Potency result in test [1] and in test [2] was “inactive” each time.
Regarding `O=C1C(c2[nH]c3ccccc3c2O)=Nc2ccccc21`, the Potency entry in test [1] was “inactive”. In addition, the activity change, negative = inhibition in test [2] is -0.955%.
As for `CC(=O)OCC(=O)[C@@]1(O)CC[C@H]2[C@@H]3CCC4=CC(=O)C=C[C@]4(C)[C@H]3[C@@H](O)C[C@@]21C`, the Potency entry in test [1] and in test [2] was “inactive” each time.
For `OC1C(O)C(O)C(O)C(O)C1O` (centres undefined), the Potency result in test [1] was “inactive”. Besides, the activity change, negative = inhibition in test [2] is -22.4%.
For `O=C(CCCN1CC=C(n2c(=O)[nH]c3ccccc32)CC1)c1ccc(F)cc1`, the Potency result in test [1] and in test [2] was “inactive” throughout.
For the compound `CCOc1ccc(C(=O)OCCN(CC)CC)cc1`, in test [1], the Potency entry was “inactive”. In test [2], the activity change, negative = inhibition was -1.6%.
Regarding `CC(=O)Oc1ccc(C(c2ccc(OC(C)=O)cc2)c2ccccn2)cc1`, the Potency entry in test [1] and in test [2] was “inactive” each time.
As to `O=C(NN1CCCC1)NS(=O)(=O)c1ccc(Cl)cc1`, the Potency result in test [1] and in test [2] was “inactive” throughout.
Consider `CC(=O)[C@H]1CC[C@H]2[C@@H]3CC=C4C[C@@H](O)CC[C@]4(C)[C@H]3CC[C@]12C`, for which the Potency entry in test [1] and in test [2] was “inactive” throughout.
As to `CCOC(=O)[C@H](CCc1ccccc1)N[C@H]1CCc2ccccc2N(CC(=O)O)C1=O`, the Potency result in test [1] was “inactive”. Moreover, in test [2], the activity change, negative = inhibition was -24.9%.
On to `CCCCC1(COC(=O)CCC(=O)O)C(=O)N(c2ccccc2)N(c2ccccc2)C1=O`, for which the Potency entry in test [1] and in test [2] was “inactive” throughout.
As for `C[N+](C)(C)CCOC(=O)CCC(=O)OCC[N+](C)(C)C`, the Potency result in test [1] and in test [2] was “inactive” each time.
`CCn1cc(C(=O)O)c(=O)c2cc(F)c(N3CCNCC3)nc21`: the Potency result in test [1] and in test [2] was “inactive” in each case.
In the case of `CCOC(=O)OC(C)OC1=C(C(=O)Nc2ccccn2)N(C)S(=O)(=O)c2ccccc21` (centres undefined), the Potency entry in test [1] and in test [2] was “inactive” each time.
Regarding `Cc1[nH]c(C)c(Cl)c(=O)c1Cl`, the Potency entry in test [1] and in test [2] was “inactive” each time.
For the compound `CC(=C(CCOC(=O)C(C)C)SSC(CCOC(=O)C(C)C)=C(C)N(C=O)Cc1cnc(C)nc1N)N(C=O)Cc1cnc(C)nc1N`, the Potency result in test [1] and in test [2] was “inactive” throughout.
Regarding `CCCCCCCCCCCCCCCCCCOCC(O)CO` (centres undefined), the Potency entry in test [1] is “inactive”. Also, the activity change, negative = inhibition in test [2] stood at 2.2%.
In the case of `C[N+]1(CC2COC(c3ccccc3)(C3CCCCC3)O2)CCCCC1` (centres undefined), the Potency entry in test [1] was “inactive”. Also, in test [2], the activity change, negative = inhibition is -2.6%.
Consider `CC(=O)O[C@H]1C[C@@H]2CC[C@@H]3[C@H](CC[C@@]4(C)[C@H]3C[C@H]([N+]3(C)CCCCC3)[C@@H]4OC(C)=O)[C@@]2(C)C[C@@H]1N1CCCCC1`, for which the Potency result in test [1] is “inactive”. Also, in test [2], the activity change, negative = inhibition is -7.24%.
Turning to `CC(C)C[C@@H](N)C(=O)O`, in test [1], the Potency entry was “inactive”. Further, the activity change, negative = inhibition in test [2] was found to be 3.85% [at 27.1 µM].
As to `NC(N)=NCCC[C@H](N)C(=O)O`, the outcome in test [1] and in test [2] was “inactive [at 5.25 µM]” each time.
`Cc1ccc2c(Cl)cc(Cl)c(O)c2n1`: the Potency result in test [1] and in test [2] was “inactive” in each case.
For `O=C(O)c1cn(-c2ccc(F)cc2)c2cc(N3CCNCC3)c(F)cc2c1=O`, the Potency result in test [1] and in test [2] was “inactive” throughout.
For the compound `CC(C(=O)O)c1ccc2c(c1)Cc1cccnc1O2` (centres undefined), the Potency entry in test [1] was “inactive”. The activity change, negative = inhibition in test [2] is -13.6%.
In the case of `CCOC(=O)Nc1ccc(NCc2ccc(F)cc2)nc1N`, the Potency entry in test [1] was “inactive”. Moreover, the activity change, negative = inhibition in test [2] was -22.5%.
Regarding `CN(C)CC[C@@H](c1ccc(Cl)cc1)c1ccccn1`, the Potency result in test [1] is “inactive”. Moreover, the activity change, negative = inhibition in test [2] worked out at 0.546%.
For `O=C(O)CCC(=O)c1ccc(-c2ccccc2)cc1`, the Potency result in test [1] and in test [2] was “inactive” throughout.
Turning to `CC(=O)Oc1ccc2c(c1)CC[C@@H]1[C@@H]2CC[C@]2(C)[C@@H](O)CC[C@@H]12`, the Potency entry in test [1] was “inactive”. Also, in test [2], the activity change, negative = inhibition was -11%.
